Measured values taken from PubChem BioAssay AID1903 (Southern Research Specialized Biocontainment Screening …, 2009).
Several values for one entry are separate records, joined by “and”; a condition that tells them apart may be missing. Equal entries are not always repeated. In all, about 310,000 compounds went through this assay and about 1,200 (0.39%) were called active. The rule behind the calls is not given here. Not all results are given here. Potency and affinity values are given separately.

Target: Large T antigen (Simian virus 40) (UniProt P03070)
Sequence (P03070 whole entry, looked up): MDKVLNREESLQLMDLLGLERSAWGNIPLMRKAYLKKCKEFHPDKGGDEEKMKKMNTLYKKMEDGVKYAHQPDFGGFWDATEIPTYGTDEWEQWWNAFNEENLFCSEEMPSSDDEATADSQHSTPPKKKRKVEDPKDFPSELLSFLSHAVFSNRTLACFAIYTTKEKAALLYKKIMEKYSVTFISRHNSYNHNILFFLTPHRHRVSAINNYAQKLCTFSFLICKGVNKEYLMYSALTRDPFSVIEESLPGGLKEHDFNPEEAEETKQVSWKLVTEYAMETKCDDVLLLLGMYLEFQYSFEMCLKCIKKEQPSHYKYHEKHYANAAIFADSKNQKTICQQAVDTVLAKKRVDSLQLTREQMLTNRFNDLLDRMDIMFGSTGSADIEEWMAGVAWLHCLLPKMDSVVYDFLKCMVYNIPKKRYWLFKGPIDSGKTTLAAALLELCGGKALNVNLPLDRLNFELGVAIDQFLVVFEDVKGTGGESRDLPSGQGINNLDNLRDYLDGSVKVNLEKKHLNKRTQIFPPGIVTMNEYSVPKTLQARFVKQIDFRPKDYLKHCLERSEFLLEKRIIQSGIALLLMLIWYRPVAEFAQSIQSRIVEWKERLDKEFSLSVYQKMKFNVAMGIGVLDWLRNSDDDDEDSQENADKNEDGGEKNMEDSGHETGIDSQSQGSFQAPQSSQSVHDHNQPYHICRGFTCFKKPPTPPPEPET
Experiment: SV40 large T antigen inhibitors, biochemical (AID 1903)
Settings: SV40 large T antigen ATPase/helicase inhibition assay; at 20 µM; stronger effect = higher value

inhibition, inactive:
CCCC(c1nnnn1CS(=O)(=O)c1ccc(C)cc1)N1CCC(C(N)=O)CC1 (stereo unspecified) 1.94%
CCOc1ccc(NC(=O)CCn2ccnc2)cc1 2.19%
O=C(CCCCCN1C(=O)c2ccccc2C1=O)NCCc1nc2ccccc2[nH]1 5.03%
COc1ccc(Nc2nc(N3CCN(S(=O)(=O)N(C)C)CC3)nc3ccccc23)cc1 6.91%
COc1ccc(-c2nc(-c3cccs3)c(-c3cccs3)[nH]2)cc1OC 8.77%
Clc1nccnc1N/N=C/c1ccc(Br)cc1 0.07%
Oc1ccc(/C=N/Nc2cccc(Cl)n2)c(O)c1 21.8%
Oc1ccccc1/C=N/Nc1nccnc1Cl 0.02%
COc1ccc(/C=N/Nc2nccnc2Cl)c(OC)c1 5.32%
Oc1ccc(/C=N/Nc2ccnc3cc(Cl)ccc23)c(O)c1 8.76%
Fc1ccc(/C=N/Nc2nccnc2Cl)cc1 8.81%
Cc1cc(C)c(C)c(S(=O)(=O)N2CCSCC2)c1C 8.62%
N#Cc1c(NC(=O)COC(=O)c2ccc(F)cc2)sc2c1CCC2 1.58%
O=C(CSc1nc2c(cnn2-c2ccccc2)c(=O)[nH]1)N1CCCCC1 24.9%
COc1ccc(/C=C(\NC(=O)c2ccc(OC)cc2)C(=O)NC(CCSC)C(=O)O)cc1 (stereo unspecified) 9.06%
O=C(Nc1ccccc1)C1CCN(S(=O)(=O)c2ccc3c(c2)OCCO3)CC1 20.4%
NC(=O)CSc1nnc2ccc(-c3ccco3)nn12 16.6%
CCCCn1c(SCC(N)=O)nnc1-c1ccco1 8.33%
O=C(COc1cccnc1[N+](=O)[O-])c1c[nH]c2ccccc12 21.6%
Cc1cc(C)c(C(=O)COc2cccnc2[N+](=O)[O-])cc1C -4.61%
COc1ccc(C2OCC3(O)C(c4ccc(OC)c(OC)c4)OCC23)cc1OC (stereo unspecified) 4.9%
COc1ccc(/C=N/NS(=O)(=O)c2ccccc2)cc1OC 13.2%
C/C(=N/NS(=O)(=O)c1ccccc1)c1c[nH]c2ccccc12 31.3%
COc1cc(/C=N/NS(=O)(=O)c2ccc(C)c([N+](=O)[O-])c2)cc([N+](=O)[O-])c1O 24.7%
O=[N+]([O-])c1cccc(/C=N/NS(=O)(=O)c2ccccc2)c1 9.33%
Cc1ccc(S(=O)(=O)N/N=C/c2ccccc2O)cc1[N+](=O)[O-] 12.5%
C/C(=N\NS(=O)(=O)c1ccc([N+](=O)[O-])cc1)c1c[nH]c2ccccc12 34%
CCN(CC)c1ccc(/C=N/NS(=O)(=O)c2cccc([N+](=O)[O-])c2)cc1 10.4%
CN(C)c1ccc(/C=N/NS(=O)(=O)c2ccc(Br)cc2)cc1 24.5%
Cc1ccc(C(c2c(C)[nH][nH]c2=O)c2c(C)[nH][nH]c2=O)cc1[N+](=O)[O-] 20.9%
COC(=O)c1cccc(-n2c(C)cc(C=O)c2C)c1C 17.4%
NC(=O)C1CCN(C(=O)c2ccc(Oc3ccccc3)cc2)CC1 13.6%
COC(=O)c1c(S(N)(=O)=O)c2ccccc2n1C 21.9%
Nc1nccnc1C(=O)OCC(=O)N1CCN(S(=O)(=O)c2ccc(Cl)cc2)CC1 15.7%
CC1=NN(c2ccccc2)C(=O)C1N=Nc1ccc(C)cc1 (stereo unspecified) -3.33%
CC1=NN(c2ccccc2)C(=O)C1c1ccccc1 (stereo unspecified) 31.6%
CCOc1ccccc1NC(=O)COC(=O)CSc1ccc(Cl)cc1 -3.03%
COc1cccc(-c2nn(C)c3sc(C(=O)NCc4ccco4)cc23)c1 16.5%
CCn1c(-c2cc(OC)c(OC)c(OC)c2)n[nH]c1=S 8.67%
COc1cc(-c2nc(N)n[nH]2)cc(OC)c1OC 3.91%
O=C(CNC(=O)c1ccccc1)OCCCOC(=O)CNC(=O)c1ccccc1 8.32%
Cc1cc(C)c(C)c(S(=O)(=O)N2CCN(C(=O)c3ccco3)CC2)c1C 30.6%
Fc1ccc(-c2nc(-c3cccs3)[nH]c2-c2ccc(F)cc2)cc1 0.16%
O=C(O)c1ccc(-c2nc(-c3ccccc3)c(-c3ccccc3)[nH]2)cc1 13.6%
Cn1c(Cc2ccccc2)nnc1SCC(=O)NC1CC1 5.03%
Cc1cc(C)nc(SCSc2nc(C)cc(C)n2)n1 1.38%
Cc1cc(C)nc(SCCN(C)C)n1 21.5%
N#CC1=C(N)C2=CCCC[C@H]2[C@H](c2ccc(Br)cc2)C1(C#N)C#N 29.5%
N#CC1=C(N)C2=CCCC[C@H]2[C@H](c2ccccc2)C1(C#N)C#N 10.5%
COC(=O)C1=C(O)/C(=C\c2cc(C)n(-c3ccccc3C)c2C)N=C1C 21.4%
CCOC(=O)C1=C(O)/C(=C\c2cccc(OC)c2)N=C1C 4.85%
COC(=O)C1=C(O)/C(=C\c2cc(C)n(-c3ccccc3F)c2C)N=C1C 8.75%
CCOC(=O)C1=C(O)/C(=C\c2cccs2)N=C1C 10.2%
Cc1nc2ccccc2c(C)c1CC(=O)N(C)CC(=O)Nc1cccc(F)c1 6.37%
Cc1noc(C)c1C(=O)Nc1nc2ccc(Cl)cc2s1 13.7%
Cc1cc(C)nc(SCC(=O)N2CCCCC2)n1 24.1%
O=C1c2ccc3c4c(ccc(c24)C(=O)N1c1ccc(O)cc1)C(=O)N(c1ccc(O)cc1)C3=O 2.8%
O=C1CCCC(=O)N1c1ccc(O)cc1 12.2%
O=C(NC1CC1)C1=C[C@@H](c2ccccc2)C[C@@H](OCCCCO)O1 5.56%
COc1cc(/C=C(\C#N)C(=O)Nc2cccc(C(=O)O)c2)ccc1OCc1ccc(F)cc1 -17.7%
Cc1c(C(=O)NN)[nH]c2ccc([N+](=O)[O-])cc12 7.05%
CCOC(=O)C1(CCc2ccccc2)CCN(C(=O)c2cccc(C)n2)CC1 4.43%
CCc1nnc(NS(=O)(=O)c2ccc(NC(=O)c3cc4ccccc4oc3=O)cc2)s1 -3.35%
CCc1nnc(NS(=O)(=O)c2ccc(NC(=O)c3cccc4ccccc34)cc2)s1 11.1%
O=C(c1cc(-c2ccccc2Cl)nc2ccccc12)N1CCC1 8.29%
O=C1N/C(=N/S(=O)(=O)Cc2ccccc2)S/C1=C/c1ccc2c(c1)OCO2 22.1%
COc1ccc(C(=O)C[n+]2cccc(C(N)=O)c2)cc1 1.66%
Cc1cc(O)ccc1C1(c2ccc(O)cc2C)OC(=O)c2ccccc21 4.57%
O=C1OC(c2ccc(O)cc2)(c2ccc(O)cc2)c2ccccc21 9.29% and 0.77%
COCCNC(=O)c1c[nH]n2c(=O)cc(C3CCN(C(=O)OC(C)(C)C)CC3)nc12 6.9%
CCN1CCN(c2ccc(NC(=O)c3cccc(OCc4ccccc4)c3)cc2)CC1 8.98%
O=C1C2C3C=CC(CC3)C2C(=O)N1/N=C/c1ccccc1O (stereo unspecified) -0.603%
COc1ccccc1/C=N/N1C(=O)C2C3C=CC(CC3)C2C1=O (stereo unspecified) 5.91%
COc1cc(/C=N/N2C(=O)C3C4c5ccccc5C(c5ccccc54)C3C2=O)ccc1O (stereo unspecified) 19.2%
O=C1C2C3C=CC(CC3)C2C(=O)N1/N=C/c1ccc(O)cc1 (stereo unspecified) 22.8%
O=C(CSc1nnnn1C1CCCC1)Nc1ccccc1F 14%
COC(=O)c1sc(-c2cccs2)cc1N 20%
CC(=O)Nc1nnc(SCc2ccc(C(=O)Nc3ccccc3F)cc2)s1 5.26%
CC1(C)CC(=O)C(N=Nc2ccc(-c3ccccc3)cc2)=C(O)C1 28.9%
Oc1ccc(N=Nc2ccccc2)cc1 18.4%
O=C(O)c1ccccc1C(=O)Nc1ccccc1NC(=O)c1ccccc1C(=O)O 5.06%
O=C(NC1=NN(c2ccccc2)CC1)Nc1ccccc1F -6.18%
CCCSc1oc(-c2ccco2)nc1S(=O)(=O)c1ccccc1 1.06%
COc1cc(SC)ccc1C(=O)NCCc1c[nH]c2ccccc12 8.89%
CC(C)(C)NC(=O)CSCc1c(Cl)cccc1Cl 3.06%
COc1ccc(OC)c(-c2c3c([nH]c(=S)c2C#N)CCCC3)c1 20.7%
N#Cc1c(-c2ccc(Cl)cc2)c2c([nH]c1=S)CCCC2 25.6%
COc1ccc(-c2c3c([nH]c(=S)c2C#N)CCC3)cc1 34.4%
N#Cc1c(-c2ccncc2)c2c([nH]c1=S)CCCC2 16.1%
O=C(CN1C(=O)/C(=C/c2ccc(C(F)(F)F)cc2)Sc2ccccc21)NCCCN1CCOCC1 6.23%
O=[N+]([O-])c1ccc(N2CCN(c3ccccn3)CC2)c(Cl)c1 9.91%
O=C(CSc1nnc(-c2ccco2)c(-c2ccco2)n1)c1ccccc1 -0.39%
CSc1nnc(-c2ccco2)c(-c2ccco2)n1 54.2%
COc1ccc(-n2nnnc2SCC(=O)NCCc2ccccc2)cc1OC 5.41%
Cc1cccc(-c2noc(CNC(=O)c3ccc4c(c3)OCO4)n2)c1 9.48%
CC(CCc1ccccc1)NC(=O)CCc1cn(C)c2ccccc12 (stereo unspecified) 8.16%
